# Experimental data reported in ChEMBL document CHEMBL1961873, “Compounds: GSK PKIS; Assays: Nanosyn kinase panel” (2012).
# Experiments:
# [1] = biological target: Serine/threonine-protein kinase PAK 6 (Homo sapiens) (UniProt Q9NQU5); conditions: at 1 µM;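 also: values are mean percent inhibition of PAK6 kinase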
# [2] = system: Tyrosine-protein kinase ABL1 (Homo sapiens), P00519 [E255K]; conditions: at 0.1 µM
# [3] = system: Tyrosine-protein kinase ABL1 (Homo sapiens), P00519 [E255K]; conditions: at 1 µM
# [4] = system: Tyrosine-protein kinase ABL1 (Homo sapiens), P00519 [H396P]; conditions: at 0.1 µM
# [5] = system: Tyrosine-protein kinase ABL1 (Homo sapiens), P00519 [H396P]; conditions: at 1 µM
# [6] = system: Tyrosine-protein kinase ABL1 (Homo sapiens), P00519 [M351T]; conditions: at 0.1 µM
# [7] = system: Tyrosine-protein kinase ABL1 (Homo sapiens), P00519 [M351T]; conditions: at 1 µM
# [8] = system: Tyrosine-protein kinase ABL1 (Homo sapiens), P00519 [Q252H]; conditions: at 0.1 µM
# [9] = system: Tyrosine-protein kinase ABL1 (Homo sapiens), P00519 [Q252H]; conditions: at 1 µM
# [10] = system: Tyrosine-protein kinase ABL1 (Homo sapiens), P00519 [T315I]; conditions: at 0.1 µM
# [11] = system: Tyrosine-protein kinase ABL1 (Homo sapiens), P00519 [T315I]; conditions: at 1 µM
# [12] = system: Tyrosine-protein kinase ABL1 (Homo sapiens), P00519 [Y253F]; conditions: at 0.1 µM
# [13] = system: Tyrosine-protein kinase ABL1 (Homo sapiens), P00519 [Y253F]; conditions: at 1 µM
# [14] = biological target: Tyrosine-protein kinase ABL1 (Homo sapiens) (UniProt P00519); conditions: at 0.1 µM
# [15] = biological target: Tyrosine-protein kinase ABL1 (Homo sapiens) (UniProt P00519); conditions: at 1 µM
# [16] = biological target: ALK tyrosine kinase receptor (Homo sapiens) (UniProt Q9UM73); conditions: at 0.1 µM
# [17] = biological target: ALK tyrosine kinase receptor (Homo sapiens) (UniProt Q9UM73); conditions: at 1 µM
# [18] = biological target: Tyrosine-protein kinase ABL2 (Homo sapiens) (UniProt P42684); conditions: at 0.1 µM
# [19] = biological target: Tyrosine-protein kinase ABL2 (Homo sapiens) (UniProt P42684); conditions: at 1 µM
# [20] = biological target: Tyrosine-protein kinase receptor UFO (Homo sapiens) (UniProt P30530); conditions: at 0.1 µM;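 also: values are mean percent inhibition of AXL from the GSK PKIS screen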
# Chain of Tyrosine-protein kinase receptor UFO (Homo sapiens) (P30530 whole entry): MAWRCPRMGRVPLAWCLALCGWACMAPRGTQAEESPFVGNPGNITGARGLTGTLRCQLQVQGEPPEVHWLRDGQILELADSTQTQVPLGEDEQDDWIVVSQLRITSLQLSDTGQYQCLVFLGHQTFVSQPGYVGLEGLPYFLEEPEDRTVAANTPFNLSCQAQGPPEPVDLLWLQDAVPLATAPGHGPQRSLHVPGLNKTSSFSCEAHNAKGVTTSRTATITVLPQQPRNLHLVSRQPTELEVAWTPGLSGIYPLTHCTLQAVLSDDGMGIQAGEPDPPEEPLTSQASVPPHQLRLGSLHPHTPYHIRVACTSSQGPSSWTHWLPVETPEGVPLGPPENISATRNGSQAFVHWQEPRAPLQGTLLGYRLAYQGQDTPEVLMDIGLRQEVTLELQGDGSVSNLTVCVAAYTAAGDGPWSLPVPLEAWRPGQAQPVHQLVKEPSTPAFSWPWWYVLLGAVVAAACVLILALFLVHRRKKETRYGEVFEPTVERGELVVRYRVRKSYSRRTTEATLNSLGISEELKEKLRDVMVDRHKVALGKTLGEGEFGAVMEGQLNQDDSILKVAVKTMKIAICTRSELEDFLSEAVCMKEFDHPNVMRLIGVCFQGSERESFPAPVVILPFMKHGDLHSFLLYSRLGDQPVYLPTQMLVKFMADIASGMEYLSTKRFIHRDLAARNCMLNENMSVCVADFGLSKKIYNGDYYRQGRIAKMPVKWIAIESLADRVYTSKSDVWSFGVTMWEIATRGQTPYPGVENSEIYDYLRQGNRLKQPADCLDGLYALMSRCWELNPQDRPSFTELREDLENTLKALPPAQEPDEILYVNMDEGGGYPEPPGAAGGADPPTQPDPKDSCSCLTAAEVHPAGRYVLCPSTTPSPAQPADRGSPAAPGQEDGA
# Chain of Serine/threonine-protein kinase PAK 6 (Homo sapiens) (Q9NQU5 whole entry, looked up): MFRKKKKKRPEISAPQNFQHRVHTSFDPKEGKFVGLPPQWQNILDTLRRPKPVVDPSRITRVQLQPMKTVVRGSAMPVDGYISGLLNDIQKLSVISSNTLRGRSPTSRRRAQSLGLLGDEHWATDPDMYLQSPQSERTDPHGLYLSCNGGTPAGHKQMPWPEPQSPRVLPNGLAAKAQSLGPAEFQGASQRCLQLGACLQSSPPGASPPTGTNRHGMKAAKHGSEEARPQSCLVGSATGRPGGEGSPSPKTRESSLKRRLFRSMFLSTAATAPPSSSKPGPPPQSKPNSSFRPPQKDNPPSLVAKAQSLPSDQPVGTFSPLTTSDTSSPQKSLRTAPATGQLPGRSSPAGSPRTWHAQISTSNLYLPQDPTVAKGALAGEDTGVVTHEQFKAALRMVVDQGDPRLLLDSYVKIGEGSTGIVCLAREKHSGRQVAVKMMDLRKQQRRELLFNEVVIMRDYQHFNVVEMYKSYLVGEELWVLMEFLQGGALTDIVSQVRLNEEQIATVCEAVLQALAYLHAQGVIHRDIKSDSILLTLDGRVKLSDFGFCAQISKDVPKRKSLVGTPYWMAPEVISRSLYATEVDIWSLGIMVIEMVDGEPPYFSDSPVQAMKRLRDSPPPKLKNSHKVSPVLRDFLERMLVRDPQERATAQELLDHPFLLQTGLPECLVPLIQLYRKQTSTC
# Chain of ALK tyrosine kinase receptor (Homo sapiens) (Q9UM73 19-1620 limits assumed): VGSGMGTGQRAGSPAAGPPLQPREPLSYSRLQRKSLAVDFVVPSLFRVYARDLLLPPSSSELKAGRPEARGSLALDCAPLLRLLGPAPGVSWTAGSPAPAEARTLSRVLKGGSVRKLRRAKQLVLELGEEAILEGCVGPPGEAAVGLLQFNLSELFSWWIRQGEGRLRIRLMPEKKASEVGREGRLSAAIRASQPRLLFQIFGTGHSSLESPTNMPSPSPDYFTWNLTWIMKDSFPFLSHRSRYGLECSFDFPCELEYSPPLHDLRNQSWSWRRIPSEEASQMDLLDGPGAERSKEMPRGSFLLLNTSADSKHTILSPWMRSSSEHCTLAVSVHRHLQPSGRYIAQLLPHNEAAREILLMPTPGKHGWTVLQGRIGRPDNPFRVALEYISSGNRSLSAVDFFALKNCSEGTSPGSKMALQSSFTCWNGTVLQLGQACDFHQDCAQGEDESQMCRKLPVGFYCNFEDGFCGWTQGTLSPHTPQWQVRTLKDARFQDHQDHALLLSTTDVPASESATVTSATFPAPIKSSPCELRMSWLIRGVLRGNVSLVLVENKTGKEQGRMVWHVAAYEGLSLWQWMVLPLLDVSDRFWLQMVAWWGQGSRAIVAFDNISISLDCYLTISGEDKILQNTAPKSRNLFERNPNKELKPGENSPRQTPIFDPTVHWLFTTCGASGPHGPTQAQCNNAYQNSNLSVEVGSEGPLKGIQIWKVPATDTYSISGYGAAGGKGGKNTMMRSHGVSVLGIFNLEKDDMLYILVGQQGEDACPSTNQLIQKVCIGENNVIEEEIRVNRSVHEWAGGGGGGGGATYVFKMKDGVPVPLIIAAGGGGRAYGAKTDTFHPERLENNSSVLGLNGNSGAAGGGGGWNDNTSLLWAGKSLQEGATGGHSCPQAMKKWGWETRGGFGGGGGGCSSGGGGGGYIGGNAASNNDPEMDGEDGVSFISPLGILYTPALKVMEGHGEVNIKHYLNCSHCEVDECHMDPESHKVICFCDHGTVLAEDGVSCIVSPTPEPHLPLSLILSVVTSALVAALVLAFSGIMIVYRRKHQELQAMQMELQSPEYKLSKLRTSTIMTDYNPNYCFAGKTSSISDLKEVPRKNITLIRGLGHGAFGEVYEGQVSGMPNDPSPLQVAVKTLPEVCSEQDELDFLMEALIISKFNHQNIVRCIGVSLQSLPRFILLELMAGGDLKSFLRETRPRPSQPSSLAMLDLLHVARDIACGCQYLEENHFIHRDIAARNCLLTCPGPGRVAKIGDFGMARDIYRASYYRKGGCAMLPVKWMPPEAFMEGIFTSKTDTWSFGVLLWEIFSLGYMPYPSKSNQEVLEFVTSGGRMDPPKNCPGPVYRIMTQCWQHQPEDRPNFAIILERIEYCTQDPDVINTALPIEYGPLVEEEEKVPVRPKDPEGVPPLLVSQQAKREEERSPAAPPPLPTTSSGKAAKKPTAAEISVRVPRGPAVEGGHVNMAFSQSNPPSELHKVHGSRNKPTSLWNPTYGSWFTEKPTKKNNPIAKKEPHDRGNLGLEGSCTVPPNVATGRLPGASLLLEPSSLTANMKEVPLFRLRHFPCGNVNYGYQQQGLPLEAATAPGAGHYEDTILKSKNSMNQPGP
# Chain of Tyrosine-protein kinase ABL2 (Homo sapiens) (P42684 whole entry): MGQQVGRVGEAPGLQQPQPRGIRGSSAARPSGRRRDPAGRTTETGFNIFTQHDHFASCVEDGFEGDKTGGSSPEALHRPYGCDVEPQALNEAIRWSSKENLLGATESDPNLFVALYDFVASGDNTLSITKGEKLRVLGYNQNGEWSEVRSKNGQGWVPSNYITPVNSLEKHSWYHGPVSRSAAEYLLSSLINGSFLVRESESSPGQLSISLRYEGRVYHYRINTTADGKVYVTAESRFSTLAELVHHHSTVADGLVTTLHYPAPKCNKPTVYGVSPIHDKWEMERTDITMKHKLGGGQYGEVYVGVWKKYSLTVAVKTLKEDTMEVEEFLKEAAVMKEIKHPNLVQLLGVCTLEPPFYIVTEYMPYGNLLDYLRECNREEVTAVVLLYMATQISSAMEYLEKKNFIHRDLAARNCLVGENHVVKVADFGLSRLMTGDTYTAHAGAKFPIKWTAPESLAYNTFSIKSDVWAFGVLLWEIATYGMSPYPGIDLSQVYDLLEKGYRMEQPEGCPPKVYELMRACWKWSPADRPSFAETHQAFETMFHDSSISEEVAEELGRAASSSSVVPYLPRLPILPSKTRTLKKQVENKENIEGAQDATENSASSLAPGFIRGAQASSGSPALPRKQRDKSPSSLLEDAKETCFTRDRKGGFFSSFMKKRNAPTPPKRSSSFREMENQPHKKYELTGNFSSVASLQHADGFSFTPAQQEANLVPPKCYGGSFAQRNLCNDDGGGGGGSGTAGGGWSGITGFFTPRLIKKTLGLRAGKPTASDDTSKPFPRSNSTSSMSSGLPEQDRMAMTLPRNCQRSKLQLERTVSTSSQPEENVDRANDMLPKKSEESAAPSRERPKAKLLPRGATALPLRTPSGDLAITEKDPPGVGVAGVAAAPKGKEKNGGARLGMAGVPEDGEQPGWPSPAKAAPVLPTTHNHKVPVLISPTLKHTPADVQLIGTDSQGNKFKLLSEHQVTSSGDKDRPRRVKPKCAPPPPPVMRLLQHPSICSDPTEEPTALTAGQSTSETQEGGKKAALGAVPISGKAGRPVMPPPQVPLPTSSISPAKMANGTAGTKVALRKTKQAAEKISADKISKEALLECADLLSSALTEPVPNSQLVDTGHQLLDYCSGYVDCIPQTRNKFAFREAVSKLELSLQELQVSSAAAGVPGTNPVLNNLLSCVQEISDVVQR
smiles,measurement,setting,value
CC(=O)Nc1cccc(C#Cc2cncnc2Nc2ccc(OCc3cccc(F)c3)c(Cl)c2)n1,inhibition,[1],0.8%
same,inhibition,[2],-0.61%
same,inhibition,[3],-0.48%
same,inhibition,[4],0.09%
same,inhibition,[5],1.6%
same,inhibition,[6],1.08%
same,inhibition,[7],3.88%
same,inhibition,[8],0.29%
same,inhibition,[9],3.02%
same,inhibition,[10],0.4%
same,inhibition,[11],2.23%
same,inhibition,[12],2.32%
same,inhibition,[13],1.84%
same,inhibition,[14],1.24%
same,inhibition,[15],4.88%
same,inhibition,[16],-2.16%
same,inhibition,[17],-2.6%
same,inhibition,[18],0.55%
same,inhibition,[19],3.74%
same,inhibition,[20],7.46%
CS(=O)(=O)CCNCc1ccc(-c2ccc3ncnc(Nc4ccc(OCc5cccc(F)c5)c(C(F)(F)F)c4)c3c2)o1,inhibition,[2],4.46%
same,inhibition,[3],3.49%
same,inhibition,[4],4.63%
same,inhibition,[5],3.75%
same,inhibition,[6],4.03%
same,inhibition,[7],1.37%
same,inhibition,[8],4.26%
same,inhibition,[9],2.45%
same,inhibition,[10],1.73%
same,inhibition,[11],4.21%
same,inhibition,[12],4.9%
same,inhibition,[13],2.89%
same,inhibition,[14],2.03%
same,inhibition,[15],2.75%
same,inhibition,[16],1.6%
same,inhibition,[17],2.6%
same,inhibition,[18],4.19%
same,inhibition,[19],4.05%
same,inhibition,[20],-5.05%
CCn1c(-c2nonc2N)nc2c(C#CC(C)(C)O)nc(CN3CCCC3)cc21,inhibition,[1],-0.08%
same,inhibition,[2],0.01%
same,inhibition,[3],0.44%
same,inhibition,[4],0.09%
same,inhibition,[5],0.68%
same,inhibition,[6],-0.36%
same,inhibition,[7],2.83%
same,inhibition,[8],0.06%
same,inhibition,[9],3.09%
same,inhibition,[10],-0.43%
same,inhibition,[11],0.96%
same,inhibition,[12],0.59%
same,inhibition,[13],-0.16%
same,inhibition,[14],0.66%
same,inhibition,[15],3.27%
same,inhibition,[16],-0.84%
same,inhibition,[17],0.01%
same,inhibition,[18],2.08%
same,inhibition,[19],5.65%
same,inhibition,[20],1.88%
Nc1nc(-c2ccccn2)c(-c2ccc3ncccc3n2)s1,inhibition,[1],-5.19%
same,inhibition,[2],2.57%
same,inhibition,[3],3.81%
same,inhibition,[4],3.89%
same,inhibition,[5],4.78%
same,inhibition,[6],-0.12%
same,inhibition,[7],3.17%
same,inhibition,[8],2.96%
same,inhibition,[9],3.86%
same,inhibition,[10],1.93%
same,inhibition,[11],3.65%
same,inhibition,[12],3.71%
same,inhibition,[13],3.66%
same,inhibition,[14],5.61%
same,inhibition,[15],12.5%
same,inhibition,[16],1.41%
same,inhibition,[17],4.86%
same,inhibition,[18],3.71%
same,inhibition,[19],8.87%
same,inhibition,[20],-2.51%
CS(=O)(=O)CCNCc1ccc(-c2ccc3ncnc(Nc4ccc(OCc5ccccc5)c(Cl)c4)c3c2)o1,inhibition,[2],1.33%
same,inhibition,[3],0.95%
same,inhibition,[4],0.8%
same,inhibition,[5],3.2%
same,inhibition,[6],1.7%
same,inhibition,[7],2.85%
same,inhibition,[8],1.92%
same,inhibition,[9],3.15%
same,inhibition,[10],1.4%
same,inhibition,[11],2.14%
same,inhibition,[12],0.5%
same,inhibition,[13],1.92%
same,inhibition,[14],0.58%
same,inhibition,[15],3.7%
same,inhibition,[16],1.08%
same,inhibition,[17],4.89%
same,inhibition,[18],0.92%
same,inhibition,[19],5.67%
same,inhibition,[20],0.79%
COc1cccc(-n2ncc3c(N/N=C/c4cccc(F)c4)ncnc32)c1,inhibition,[1],-4.69%
same,inhibition,[2],40.5%
same,inhibition,[3],84.1%
same,inhibition,[4],51%
same,inhibition,[5],87.6%
same,inhibition,[6],52.3%
same,inhibition,[7],88%
same,inhibition,[8],60.9%
same,inhibition,[9],90.3%
same,inhibition,[10],10.8%
same,inhibition,[11],51.8%
same,inhibition,[12],57.7%
same,inhibition,[13],89.2%
same,inhibition,[14],12%
same,inhibition,[15],69.3%
same,inhibition,[16],-1.54%
same,inhibition,[17],-1.21%
same,inhibition,[18],3.52%
same,inhibition,[19],52.4%
same,inhibition,[20],-2.89%
CCCN1CCC(Oc2cc(Nc3nc(Nc4cccc(F)c4C(N)=O)c4cc[nH]c4n3)c(OC)cc2Cl)CC1,inhibition,[1],6.18%
same,inhibition,[2],-0.41%
same,inhibition,[3],2.46%
same,inhibition,[4],0.38%
same,inhibition,[5],2.29%
same,inhibition,[6],2.95%
same,inhibition,[7],2.4%
same,inhibition,[8],0.68%
same,inhibition,[9],5.93%
same,inhibition,[10],1.91%
same,inhibition,[11],1.37%
same,inhibition,[12],1.12%
same,inhibition,[13],3.82%
same,inhibition,[14],4.76%
same,inhibition,[15],10.1%
same,inhibition,[16],55.7%
same,inhibition,[17],78.2%
same,inhibition,[18],4.89%
same,inhibition,[19],12.3%
same,inhibition,[20],5.22%
Cc1cc(O)cc(C)c1/C=C/c1cncc(-c2nn[nH]n2)c1,inhibition,[1],-4.74%
same,inhibition,[2],17.8%
same,inhibition,[3],79.3%
same,inhibition,[4],21.5%
same,inhibition,[5],79.8%
same,inhibition,[6],17.1%
same,inhibition,[7],79.9%
same,inhibition,[8],23.1%
same,inhibition,[9],81.6%
same,inhibition,[10],2.2%
same,inhibition,[11],8.36%
same,inhibition,[12],31.5%
same,inhibition,[13],86.1%
same,inhibition,[14],12.4%
same,inhibition,[15],71.1%
same,inhibition,[16],-0.37%
same,inhibition,[17],4.03%
same,inhibition,[18],19.9%
same,inhibition,[19],68.6%
same,inhibition,[20],-8.81%
COc1ccc2cc(-c3c(-c4ccncc4)nc(-c4ccc([S+](C)[O-])cc4)n3C)ccc2c1 (configuration not stated),inhibition,[1],-0.4%
same,inhibition,[2],2.75%
same,inhibition,[3],1.85%
same,inhibition,[4],0.68%
same,inhibition,[5],3.52%
same,inhibition,[6],0.25%
same,inhibition,[7],2.54%
same,inhibition,[8],1.22%
same,inhibition,[9],5.05%
same,inhibition,[10],1.07%
same,inhibition,[11],12.1%
same,inhibition,[12],1.26%
same,inhibition,[13],4.12%
same,inhibition,[14],2.44%
same,inhibition,[15],8.87%
same,inhibition,[16],1.63%
same,inhibition,[17],3.57%
same,inhibition,[18],2.63%
same,inhibition,[19],9.3%
same,inhibition,[20],-6.33%
COc1ccc(-c2ccncc2)cc1C(N)=O,inhibition,[2],2.26%
same,inhibition,[3],3.56%
same,inhibition,[4],4.08%
same,inhibition,[5],3.48%
same,inhibition,[6],-0.68%
same,inhibition,[7],-0.45%
same,inhibition,[8],3.19%
same,inhibition,[9],2.33%
same,inhibition,[10],2.27%
same,inhibition,[11],2.08%
same,inhibition,[12],4.84%
same,inhibition,[13],2.94%
same,inhibition,[14],4.11%
same,inhibition,[15],5.76%
same,inhibition,[16],3.85%
same,inhibition,[17],6.43%
same,inhibition,[18],3.92%
same,inhibition,[19],4.08%
same,inhibition,[20],-7.91%
[O-][S+]1CCN(Cc2ccc(-c3ccc4ncnc(Nc5ccc(OCc6ccccc6)c(F)c5)c4c3)o2)CC1,inhibition,[1],-0.59%
same,inhibition,[2],1.66%
same,inhibition,[3],2.97%
same,inhibition,[4],2.03%
same,inhibition,[5],0.51%
same,inhibition,[6],2.17%
same,inhibition,[7],0.04%
same,inhibition,[8],1.58%
same,inhibition,[9],0.89%
same,inhibition,[10],1.21%
same,inhibition,[11],-1.37%
same,inhibition,[12],2.33%
same,inhibition,[13],-0.81%
same,inhibition,[14],1.83%
same,inhibition,[15],5.78%
same,inhibition,[16],1.75%
same,inhibition,[17],4.79%
same,inhibition,[18],3.02%
same,inhibition,[19],3.87%
same,inhibition,[20],-4.98%
